Laboratory results: PubChem BioAssay (NCATS)
Values without a mark were called inactive. Inconclusive results are not listed. Activity calls are given as the source filed them. Unless noted, calls follow the shape of the dose curve; as a rule, active = well fitted curve in the direction sought with a large enough effect; inconclusive = small, poorly fitted or top-dose-only effect, or another doubt; inactive = no such curve, though single readings can be large; an effect the other way counts as inactive or inconclusive.

Legend:
[1] = molecular target: Lysosomal acid glucosylceramidase (Homo sapiens) (UniProt P04062); assay: Glucocerebrosidase-p2 (AID 348; in the data active = potency below about 10 µM; also: potency is read from the fitted curve at half-maximal effect); conditions: purified GBA, blue fluorogenic substrate, 40 min
Procedure, shortened: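 Compounds titrated from 0.6 nM upwards against 0.2 nM enzyme in pH 5.9 citric acid/KH2PO4, taurocholate, tween-20; blue fluorogenic substrate 80 uM, 40 min room temperature, stopped and read Ex 365/Em 440 for AC50.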

[2] = AP1 Signaling Pathway (AID 357; active = well fitted curve in either direction with a large enough effect, not every such curve was filed as active;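 also: ME-180 reporter cells stimulated with EGF at its EC50 level; % is scaled to controls: 0 for no effect and ±100 for the full control effect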); conditions: ME-180 AP-1-bla reporter, EGF-induced, beta-lactamase ratio, 5 h; at 7.69 µM (top of the series) unless noted
Procedure, shortened: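 AP-1-bla ME-180 cells, Opti-MEM + 0.5% dialyzed FBS, plated overnight 37 °C. Cpd titration + EC50 EGF, 5 h 37 °C. CCF4 2.5 h RT; ex 405, em 460/530 ratio → %activity, AC50.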

[3] = molecular target: Cytochrome P450 1A2 (Homo sapiens) (UniProt P05177); assay: p450-cyp1a2 (AID 410; calls by dose curve; also: potency is read from the fitted curve at half-maximal effect); conditions: recombinant CYP1A2, luciferin-ME demethylation, luminescence; series mostly up to 57 µM
Procedure, shortened: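 Luminescent readout of luciferin formed from Luciferin-ME by human CYP1A2; data normalized against complete inhibition by 57 uM furafylline. Enzyme 20nM, substrate 100uM at Km, 100mM KPO4 buffer, 60 min reaction at room temperature.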

[4] = NFAT Signaling Pathway (AID 444; active = well fitted curve in either direction with a large enough effect, not every such curve was filed as active;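 also: carbachol stimulus at about its EC50 of 1 µM final; % is scaled to controls: 0 for no effect and ±100 for the full control effect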); conditions: Jurkat NFAT-bla M1, carbachol, beta-lactamase ratio, 5 h; at 7.69 µM (top of the series) unless noted
Procedure, shortened: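 Read-out: CCF4 FRET ratio (460 nm/530 nm) after 1 h RT dye loading, used for %activity and AC50 from titration series. Cells: Jurkat NFAT-β-lactamase/M1 line, treated with compound plus 1 uM carbachol for 5 h, 37 °C.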

[5] = Stat Signaling Pathway (AID 446; active = well fitted curve in either direction with a large enough effect, not every such curve was filed as active;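 also: ME-180 cervical cancer cells given 40 pM IL-6 alongside compound; SIE-controlled beta-lactamase reporter measured as 460/530 nm FRET emission ratio; % is scaled to controls: 0 for no effect and ±100 for the full control effect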); conditions: ME-180 SIE beta-lactamase reporter, IL-6 stimulated, 5 h; at 7.69 µM (top of the series) unless noted
Procedure, shortened: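 Reporter line: ME-180 cervical carcinoma, SIE-beta-lactamase. Treatment: compound with 40 pM IL-6, 5 hrs, 37 C, in low-serum OPTI-MEM with 10 mM HEPES pH 7.3. Detection: 460/530 nm fluorescence.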

[6] = molecular target: Glucocorticoid receptor (Homo sapiens) (UniProt P04150); assay: GR-GFP Redistribution (AID 450;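 active = compounds whose dose series gives a full or clear partial fitted curve of increased nuclear translocation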; also: potency is read from the fitted curve at half-maximal effect); conditions: U2OS GR-GFP nuclear translocation, laser cytometry, 2 h
[7] = molecular target: Glucocorticoid receptor (Homo sapiens) (UniProt P04150); assay: GR-EFC Redistribution (AID 451; calls by dose curve; also: potency is read from the fitted curve at half-maximal effect); conditions: CHO-K1 GR-EFC translocation, beta-gal luminescence, 2 h
Procedure, shortened: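 Translocation of GR-ED fusion to nuclear EA restores b-gal, read by luminescence after 1 h room-temperature detection. Engineered CHO-K1 biosensor cells, 1,000/well, exposed 2 h at 37 C to titrations up to 46 uM final.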

[8] = molecular target: Mitogen-activated protein kinase 10 (Mus musculus) (UniProt Q61831); assay: JNK3 AlphaScreen Assay (AID 530; active = well fitted curve in either direction with a large enough effect, not every such curve was filed as active;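 also: kinase came from lysate of stimulated human HepG2 cells; signal reports phosphorylation of biotinylated GST-cJun 1-79 at Ser73 with 10 µM ATP; % is scaled to controls: 0 for no effect and ±100 for the full control effect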); conditions: JNK3 lysate, c-Jun phosphorylation; series mostly up to 57.1 µM
Procedure, shortened: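 Compound titrations were preincubated 15 minutes at room temperature with substrate, antibody and pre-activated JNK3-containing HepG2 lysate. Reactions were started with 10 uM ATP and stopped with EDTA-containing bead buffer for AlphaScreen detection.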

[9] = molecular target: 3',5'-cyclic-AMP phosphodiesterase 4B (Homo sapiens) (UniProt Q07343); assay: qHTS Assay for Inhibitors of PDE-IV (AID 607; active = well fitted activation curve with a large enough effect in the main read-out, with a control signal flat, not every such curve was filed as active; also: % of control where 0% means no effect); conditions: HEK293 ACTOne CNG channel cells, membrane potential fluorescence; series mostly up to 22.9 µM
Procedure, shortened: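 Cell-based read-out of cAMP via a modified cyclic nucleotide-gated channel and membrane potential dye (535/590 nm) in HEK293 cells expressing PDE4 endogenously. Compounds tested up to 22.9 uM final; 100 uM RO 20-1724 reference.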

[10] = molecular target: Cytochrome P450 3A4 (Homo sapiens) (UniProt P08684); assay: qHTS Assay for Activators of Cytochrome P450 3A4 (AID 885); conditions: recombinant CYP3A4, Luciferin-PPXE luminescence, 60 min; series mostly up to 57.1 µM; also: nearly all actives have a fitted effect of over 65% in size
Procedure, shortened: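 Signal was normalized against complete inhibition by 57 uM ketoconazole. The reaction used 20nM CYP3A4 with 25uM Luciferin-PPXE, 10-min compound preincubation and a 60-min NADPH-supported step at RT.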

[11] = molecular target: Dual specificity protein kinase CLK4 (Homo sapiens) (UniProt Q9HAZ1); assay: qHTS Assay for Inhibitors of CDC-like Kinase 4 (ADP-FP Assay) (AID 1795); conditions: Transcreener ADP fluorescence polarization; series mostly up to 50 µM; also: nearly all actives have a fitted effect of over 60% in size; also: potency is read from the fitted curve at half-maximal effect
Procedure, shortened: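 Inhibition of ADP formation by 6.25 nM Clk4 is measured using 1 uM ATP and 100 uM RS repeat peptide over one hour. Produced ADP displaces a fluorescent tracer from antibody, lowering polarization.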

[12] = molecular target: Ubiquitin carboxyl-terminal hydrolase 1 (Homo sapiens) (UniProt O94782); assay: Inhibitors of USP1/UAF1: Pilot qHTS (AID 504865); conditions: purified USP1/UAF1, Ub-rhodamine cleavage fluorescence; series mostly up to 54.9 µM;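 also: rhodamine fluorescence freed from ubiquitin-rhodamine substrate followed over time; top concentration of the series differs between compounds; % is scaled to controls: 0 for no effect and ±100 for the full control effect; nearly all actives have a fitted effect of over 35% in size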
Procedure, shortened: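 Kinetic fluorescence assay: 1nM USP1/UAF1, 15 min compound preincubation, then 150nM Ub-Rho; 480/540 nm.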

[13] = Primary qHTS for small molecule stabilizers of the endoplasmic reticulum resident proteome: Secreted ER Calcium Modulated Protein (SERCaMP) assay (AID 1508630); conditions: SH-SY5Y GLuc-SERCaMP (Gaussia luciferase released on ER calcium loss) secretion, thapsigargin, luminescence; series mostly up to 38.4 µM; also: % is scaled to controls: 0 for no effect and ±100 for the full control effect
Procedure, shortened: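 GLuc-SERCaMP-expressing SH-SY5Y cells, pretreated 16 h with compound, are challenged with thapsigargin to empty ER calcium stores; after 4 h, coelenterazine is added directly to the medium and luminescence is imaged.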

[14] = molecular target: Cytochrome P450 3A4 (Homo sapiens) (UniProt P08684); assay: qHTS Assay for Inhibitors and Substrates of Cytochrome P450 3A4 (AID 884); conditions: recombinant CYP3A4, Luciferin-PPXE luminescence; series mostly up to 57.1 µM; also: potency is read from the fitted curve at half-maximal effect; nearly all actives have a fitted effect of over 50% in size
Procedure, shortened: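 20 nM human CYP3A4 with 25 uM Luciferin-PPXE (at KM) in 200 mM KPO4, preincubated 10 min with compound; NADPH regeneration started a 60 min RT reaction. Luciferin detected by luminescence, normalized to 57 uM ketoconazole as full inhibition.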

[15] = molecular target: Cytochrome P450 2D6 (Homo sapiens) (UniProt P10635); assay: qHTS Assay for Inhibitors and Substrates of Cytochrome P450 2D6 (AID 891); conditions: recombinant CYP2D6, luciferin-ME EGE luminescence; series mostly up to 57.1 µM; also: potency is read from the fitted curve at half-maximal effect; nearly all actives have a fitted effect of over 60% in size
Procedure, shortened: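 Human CYP2D6 (5 nM) with 30 uM Luciferin-ME EGE (at Km) in 100 mM KPO4, compound preincubated 10 min, then NADPH regeneration system for 60 min at room temperature. Luciferin read by luminescence; normalized to 1.43 uM quinidine.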

[16] = molecular target: Cytochrome P450 2C19 (Homo sapiens) (UniProt P33261); assay: qHTS Assay for Inhibitors and Substrates of Cytochrome P450 2C19 (AID 899); conditions: recombinant CYP2C19, luciferin-H EGE luminescence; series mostly up to 57.1 µM; also: potency is read from the fitted curve at half-maximal effect; nearly all actives have a fitted effect of over 60% in size
Procedure, shortened: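 Luminescence readout of luciferin formed from 10uM Luciferin-H EGE (KM level) by 5 nM CYP2C19 in 50mM KPO4. 60 min NADPH-driven reaction at 37C after 10 min compound preincubation; data scaled to 57uM ketoconazole inhibition.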

Chain of 3',5'-cyclic-AMP phosphodiesterase 4B (Homo sapiens) (Q07343 whole entry, looked up): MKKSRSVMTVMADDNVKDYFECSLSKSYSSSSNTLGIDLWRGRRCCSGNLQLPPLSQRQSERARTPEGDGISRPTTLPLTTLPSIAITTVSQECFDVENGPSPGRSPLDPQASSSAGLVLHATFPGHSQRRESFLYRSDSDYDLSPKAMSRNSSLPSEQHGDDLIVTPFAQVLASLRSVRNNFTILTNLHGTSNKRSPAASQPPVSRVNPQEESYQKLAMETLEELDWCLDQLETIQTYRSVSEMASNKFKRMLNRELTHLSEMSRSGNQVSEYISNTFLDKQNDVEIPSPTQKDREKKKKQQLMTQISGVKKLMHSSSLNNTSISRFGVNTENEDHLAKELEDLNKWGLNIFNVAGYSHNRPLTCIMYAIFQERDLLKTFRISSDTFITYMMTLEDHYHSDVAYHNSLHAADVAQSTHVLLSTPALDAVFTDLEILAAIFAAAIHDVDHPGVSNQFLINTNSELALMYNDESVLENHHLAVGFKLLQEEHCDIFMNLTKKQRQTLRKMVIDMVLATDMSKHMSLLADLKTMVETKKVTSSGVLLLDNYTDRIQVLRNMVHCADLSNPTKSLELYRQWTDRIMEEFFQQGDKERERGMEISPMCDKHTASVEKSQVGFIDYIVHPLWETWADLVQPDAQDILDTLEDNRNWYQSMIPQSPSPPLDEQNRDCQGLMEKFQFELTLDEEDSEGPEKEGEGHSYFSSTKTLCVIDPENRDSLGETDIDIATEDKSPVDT
Chain of Ubiquitin carboxyl-terminal hydrolase 1 (Homo sapiens) (O94782 whole entry, looked up): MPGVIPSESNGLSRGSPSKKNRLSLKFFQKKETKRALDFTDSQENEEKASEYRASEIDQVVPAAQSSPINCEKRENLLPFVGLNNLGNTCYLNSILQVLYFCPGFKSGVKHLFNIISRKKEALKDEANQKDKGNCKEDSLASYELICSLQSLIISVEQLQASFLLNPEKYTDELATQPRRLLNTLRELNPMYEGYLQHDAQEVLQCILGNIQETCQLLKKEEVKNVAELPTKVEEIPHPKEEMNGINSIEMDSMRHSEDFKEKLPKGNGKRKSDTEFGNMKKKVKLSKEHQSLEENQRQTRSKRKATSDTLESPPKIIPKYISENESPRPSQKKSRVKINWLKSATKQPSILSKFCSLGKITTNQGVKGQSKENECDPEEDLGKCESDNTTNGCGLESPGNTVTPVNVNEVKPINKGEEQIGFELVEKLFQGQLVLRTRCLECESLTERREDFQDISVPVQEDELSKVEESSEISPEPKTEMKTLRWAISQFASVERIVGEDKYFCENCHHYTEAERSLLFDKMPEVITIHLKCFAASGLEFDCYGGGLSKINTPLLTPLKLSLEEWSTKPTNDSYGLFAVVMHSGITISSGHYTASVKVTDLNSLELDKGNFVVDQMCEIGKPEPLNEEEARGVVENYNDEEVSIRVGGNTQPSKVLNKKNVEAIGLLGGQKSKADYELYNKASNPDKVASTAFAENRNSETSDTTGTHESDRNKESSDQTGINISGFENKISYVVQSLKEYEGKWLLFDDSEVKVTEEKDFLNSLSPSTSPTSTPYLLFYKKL
Chain of Glucocorticoid receptor (Homo sapiens) (P04150 whole entry, looked up, the tested form may be a part): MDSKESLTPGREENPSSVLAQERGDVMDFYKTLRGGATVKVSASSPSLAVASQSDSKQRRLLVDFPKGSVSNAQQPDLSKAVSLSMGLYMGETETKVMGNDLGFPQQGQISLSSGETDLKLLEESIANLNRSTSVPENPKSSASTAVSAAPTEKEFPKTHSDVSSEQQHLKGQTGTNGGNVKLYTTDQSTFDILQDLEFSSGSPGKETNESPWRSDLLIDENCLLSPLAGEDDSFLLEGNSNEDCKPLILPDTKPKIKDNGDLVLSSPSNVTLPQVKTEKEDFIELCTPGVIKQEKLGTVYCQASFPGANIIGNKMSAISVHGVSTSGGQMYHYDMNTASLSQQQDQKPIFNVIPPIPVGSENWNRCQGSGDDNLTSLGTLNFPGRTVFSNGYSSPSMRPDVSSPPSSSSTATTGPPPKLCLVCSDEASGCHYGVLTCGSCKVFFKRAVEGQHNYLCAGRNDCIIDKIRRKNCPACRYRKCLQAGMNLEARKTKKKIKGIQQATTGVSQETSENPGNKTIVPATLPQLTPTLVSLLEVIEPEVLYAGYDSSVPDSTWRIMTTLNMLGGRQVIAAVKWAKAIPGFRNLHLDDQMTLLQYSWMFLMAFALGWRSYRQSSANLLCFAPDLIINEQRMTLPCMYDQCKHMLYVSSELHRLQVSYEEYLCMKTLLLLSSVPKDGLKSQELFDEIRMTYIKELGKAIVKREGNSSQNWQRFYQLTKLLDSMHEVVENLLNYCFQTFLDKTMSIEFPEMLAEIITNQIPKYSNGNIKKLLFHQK
Chain of Cytochrome P450 2D6 (Homo sapiens) (P10635 whole entry, looked up): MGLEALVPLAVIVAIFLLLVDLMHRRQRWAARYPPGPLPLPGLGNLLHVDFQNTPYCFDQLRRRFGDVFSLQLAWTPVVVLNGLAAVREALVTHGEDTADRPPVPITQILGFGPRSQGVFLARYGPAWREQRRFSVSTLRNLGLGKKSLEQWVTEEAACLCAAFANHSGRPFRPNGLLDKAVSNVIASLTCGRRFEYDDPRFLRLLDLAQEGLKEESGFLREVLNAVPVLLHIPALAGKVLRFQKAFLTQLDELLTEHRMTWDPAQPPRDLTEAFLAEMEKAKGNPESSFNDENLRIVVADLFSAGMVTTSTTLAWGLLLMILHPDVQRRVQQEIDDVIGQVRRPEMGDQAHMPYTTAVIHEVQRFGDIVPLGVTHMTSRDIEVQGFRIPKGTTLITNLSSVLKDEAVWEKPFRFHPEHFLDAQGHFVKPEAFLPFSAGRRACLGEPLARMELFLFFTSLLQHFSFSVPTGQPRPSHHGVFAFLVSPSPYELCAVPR
Chain of Dual specificity protein kinase CLK4 (Homo sapiens) (Q9HAZ1 whole entry, looked up): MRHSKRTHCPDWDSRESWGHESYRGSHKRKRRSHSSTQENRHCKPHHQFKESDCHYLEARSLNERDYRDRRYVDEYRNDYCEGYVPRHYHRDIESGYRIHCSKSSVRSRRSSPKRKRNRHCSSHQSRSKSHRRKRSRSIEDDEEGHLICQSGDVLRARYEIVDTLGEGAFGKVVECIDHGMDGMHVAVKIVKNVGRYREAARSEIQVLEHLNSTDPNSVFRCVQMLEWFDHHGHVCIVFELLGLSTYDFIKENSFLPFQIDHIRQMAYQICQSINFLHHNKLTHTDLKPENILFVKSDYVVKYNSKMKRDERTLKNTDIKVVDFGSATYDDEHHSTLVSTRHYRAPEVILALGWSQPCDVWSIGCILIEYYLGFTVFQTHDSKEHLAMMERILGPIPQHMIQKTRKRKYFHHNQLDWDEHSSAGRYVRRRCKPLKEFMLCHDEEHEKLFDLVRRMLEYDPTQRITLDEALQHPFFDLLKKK
Chain of Cytochrome P450 1A2 (Homo sapiens) (P05177 whole entry, looked up): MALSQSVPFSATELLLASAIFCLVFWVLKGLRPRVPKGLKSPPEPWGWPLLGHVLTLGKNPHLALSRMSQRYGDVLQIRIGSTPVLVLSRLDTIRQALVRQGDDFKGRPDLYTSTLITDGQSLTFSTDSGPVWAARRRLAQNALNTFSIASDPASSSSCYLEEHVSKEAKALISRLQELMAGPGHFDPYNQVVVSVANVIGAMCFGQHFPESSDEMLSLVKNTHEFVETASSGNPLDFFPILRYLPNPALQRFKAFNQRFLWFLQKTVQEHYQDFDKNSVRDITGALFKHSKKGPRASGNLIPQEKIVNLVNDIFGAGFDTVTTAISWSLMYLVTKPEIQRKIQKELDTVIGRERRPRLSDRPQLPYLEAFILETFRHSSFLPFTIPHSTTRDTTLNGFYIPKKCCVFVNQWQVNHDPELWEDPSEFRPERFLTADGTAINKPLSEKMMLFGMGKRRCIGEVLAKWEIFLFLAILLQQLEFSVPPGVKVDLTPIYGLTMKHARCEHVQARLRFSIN
Chain of Lysosomal acid glucosylceramidase (Homo sapiens) (P04062 whole entry, looked up): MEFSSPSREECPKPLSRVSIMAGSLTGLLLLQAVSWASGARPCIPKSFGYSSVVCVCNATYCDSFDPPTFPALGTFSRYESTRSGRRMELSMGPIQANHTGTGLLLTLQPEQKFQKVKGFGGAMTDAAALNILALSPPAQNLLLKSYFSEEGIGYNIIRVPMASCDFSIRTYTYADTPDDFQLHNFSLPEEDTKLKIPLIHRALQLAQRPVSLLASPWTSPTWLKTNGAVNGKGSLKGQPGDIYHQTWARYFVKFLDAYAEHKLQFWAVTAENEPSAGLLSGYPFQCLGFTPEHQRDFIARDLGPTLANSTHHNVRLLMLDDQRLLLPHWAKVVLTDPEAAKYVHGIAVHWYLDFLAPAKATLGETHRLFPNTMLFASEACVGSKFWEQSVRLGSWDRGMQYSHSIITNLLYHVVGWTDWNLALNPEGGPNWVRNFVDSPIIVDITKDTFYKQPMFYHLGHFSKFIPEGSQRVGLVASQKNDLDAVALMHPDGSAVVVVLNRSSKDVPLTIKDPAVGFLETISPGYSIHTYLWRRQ
Chain of Cytochrome P450 3A4 (Homo sapiens) (P08684 whole entry, looked up): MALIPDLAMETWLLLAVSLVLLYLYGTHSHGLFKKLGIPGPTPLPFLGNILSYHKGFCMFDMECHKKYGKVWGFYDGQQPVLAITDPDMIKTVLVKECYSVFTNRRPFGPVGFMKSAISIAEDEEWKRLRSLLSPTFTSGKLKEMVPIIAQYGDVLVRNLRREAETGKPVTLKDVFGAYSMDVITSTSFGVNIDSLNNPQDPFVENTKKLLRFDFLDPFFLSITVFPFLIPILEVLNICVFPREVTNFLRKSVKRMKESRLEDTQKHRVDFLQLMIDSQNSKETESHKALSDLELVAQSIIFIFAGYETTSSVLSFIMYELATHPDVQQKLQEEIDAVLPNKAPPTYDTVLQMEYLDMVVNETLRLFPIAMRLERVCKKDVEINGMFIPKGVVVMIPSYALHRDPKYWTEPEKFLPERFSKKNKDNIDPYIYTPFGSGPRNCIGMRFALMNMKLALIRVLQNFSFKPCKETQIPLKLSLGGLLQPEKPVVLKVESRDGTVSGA

CN(C)C(=O)c1ccc(-c2cncnc2-n2ccnc2)cc1
Potency [1]: > 11.4 µM
activity change, negative = inhibition [2]: -3.64%
Potency [3]: 20 µM (active)
activity change, negative = inhibition [4]: 13%
activity, negative = inhibition [5]: 3.39%
Potency [6]: > 46 µM
Potency [7]: > 46 µM
Potency [8]: inactive
Potency [9]: inactive
Potency [10]: inactive
Potency [11]: inactive
Potency [12]: inactive
outcome [13]: inactive

COCCn1c(=O)c(-c2cccc(F)c2)nc2cncnc21
Potency [1]: > 11.4 µM
activity change, negative = inhibition [2]: -16%
Potency [3]: 2 µM (active)
activity change, negative = inhibition [4]: -5.24%
activity, negative = inhibition [5]: -1.12%
Potency [6]: > 9.22 µM
Potency [7]: > 46 µM
Potency [8]: inactive
Potency [10]: inactive
Potency [11]: inactive
Potency [12]: inactive
outcome [13]: inactive

CCNc1ncc2nc(-c3cccs3)c(=O)n(-c3ccccc3)c2n1
Potency [1]: > 11.4 µM
activity change, negative = inhibition [2]: -0.879%
Potency [3]: 1.58 µM (active)
activity change, negative = inhibition [4]: -3.13%
Potency [6]: > 9.22 µM
Potency [7]: > 46 µM
Potency [8]: inactive
Potency [11]: inactive
Potency [12]: inactive
outcome [13]: inactive

COc1ccc2[nH]cc(CCNc3ccnc(-c4ccc5c(c4)OCO5)n3)c2c1
Potency [1]: 7.76 µM (active)
activity change, negative = inhibition [2]: -11.1%
Potency [3]: 0.631 µM (active)
activity, negative = inhibition [5]: -13.4%
Potency [6]: > 46 µM
Potency [7]: > 46 µM
Potency [8]: inactive
Potency [9]: inactive
Potency [14]: 2.51 µM (active)
Potency [10]: inactive
Potency [15]: 7.94 µM (active)
Potency [16]: 0.631 µM (active)
Potency [11]: inactive
Potency [12]: inactive
outcome [13]: inactive

CN(Cc1ccco1)c1ccnc(-c2cccnc2)n1
Potency [1]: > 11.4 µM
activity change, negative = inhibition [2]: 16.2%
Potency [3]: 0.794 µM (active)
activity change, negative = inhibition [4]: -13.4%
activity, negative = inhibition [5]: 17.8%
Potency [6]: > 46 µM
Potency [7]: > 46 µM
Potency [8]: inactive
Potency [9]: inactive
Potency [10]: inactive
Potency [15]: 7.94 µM (active)
Potency [16]: 6.31 µM (active)
Potency [11]: inactive
Potency [12]: inactive
outcome [13]: inactive

c1ccc(Nc2ncncc2-c2ccoc2)cc1
Potency [1]: > 11.4 µM
activity change, negative = inhibition [2]: -25%
Potency [3]: 1 µM (active)
activity change, negative = inhibition [4]: 0.789%
activity, negative = inhibition [5]: 5.02%
Potency [7]: > 46 µM
Potency [8]: inactive
Potency [14]: 2 µM (active)
Potency [10]: inactive
Potency [11]: 5.62 µM (active)
outcome [13]: inactive

Cc1ccccc1-c1cc(NCc2cccnc2)ncn1
Potency [1]: > 11.4 µM
activity change, negative = inhibition [2]: 6.3%
Potency [3]: 3.98 µM (active)
activity change, negative = inhibition [4]: 2.72%
activity, negative = inhibition [5]: -6.88%
Potency [6]: > 46 µM
Potency [7]: > 46 µM
Potency [8]: inactive
Potency [9]: inactive
Potency [10]: inactive
Potency [11]: inactive
Potency [12]: inactive
outcome [13]: inactive

CS(=O)(=O)Nc1cccc(-c2cc(NCc3ccccc3)ncn2)c1
Potency [1]: > 11.4 µM
activity change, negative = inhibition [2]: -7.54%
Potency [3]: 12.6 µM (active)
activity change, negative = inhibition [4]: 8.48%
activity, negative = inhibition [5]: -7.25%
Potency [7]: > 46 µM
Potency [8]: inactive
Potency [9]: inactive
Potency [10]: inactive
Potency [11]: inactive
Potency [12]: inactive
outcome [13]: inactive

CCNc1ncc2nc(-c3cccc(C#N)c3)c(=O)n(CCC#N)c2n1
Potency [1]: > 11.4 µM
activity change, negative = inhibition [2]: 12.8%
Potency [3]: 0.631 µM (active)
activity change, negative = inhibition [4]: -1.23%
activity, negative = inhibition [5]: 14.1%
Potency [6]: > 9.22 µM
Potency [7]: > 46 µM
Potency [8]: inactive
Potency [10]: inactive
Potency [15]: 0.0316 µM (active)
Potency [11]: inactive
Potency [12]: inactive
outcome [13]: inactive

c1ccc(CNc2cc(-c3ccoc3)ncn2)cc1
Potency [1]: > 11.4 µM
activity change, negative = inhibition [2]: -7.43%
Potency [3]: 25.1 µM (active)
activity change, negative = inhibition [4]: -2.19%
activity, negative = inhibition [5]: -2.59%
Potency [6]: > 46 µM
Potency [7]: > 46 µM
Potency [8]: inactive
Potency [9]: inactive
Potency [10]: inactive
Potency [11]: inactive
Potency [12]: inactive
outcome [13]: inactive

CN(C)C(=O)c1ccc(-c2nccc(-n3ccnc3)n2)cc1
Potency [1]: > 11.4 µM
activity change, negative = inhibition [2]: 4.46%
Potency [3]: 15.8 µM (active)
activity change, negative = inhibition [4]: 5.95%
activity, negative = inhibition [5]: 8.25%
Potency [6]: > 46 µM
Potency [7]: > 46 µM
Potency [8]: inactive
Potency [9]: inactive
Potency [10]: inactive
Potency [11]: inactive
Potency [12]: inactive
outcome [13]: inactive

CC(=O)NCCNc1nc(-c2c(C)noc2C)nc2ccccc12
Potency [1]: > 11.4 µM
activity change, negative = inhibition [2]: 5.25%
Potency [3]: 1.58 µM (active)
activity change, negative = inhibition [4]: 6.76%
activity, negative = inhibition [5]: 1.96%
Potency [6]: > 46 µM
Potency [7]: > 46 µM
Potency [8]: inactive
Potency [9]: inactive
Potency [10]: inactive
Potency [11]: inactive
Potency [12]: inactive
outcome [13]: inactive

COc1ccccc1-c1nc(NCCN2CCOCC2)c2ccccc2n1
Potency [1]: > 11.4 µM
activity change, negative = inhibition [2]: 7.09%
Potency [3]: 7.94 µM (active)
activity change, negative = inhibition [4]: -28.2%
activity, negative = inhibition [5]: 29.7%
Potency [6]: > 46 µM
Potency [7]: > 46 µM
Potency [8]: inactive
Potency [9]: inactive
Potency [10]: inactive
Potency [11]: inactive
Potency [12]: inactive
outcome [13]: inactive
